Records with an inconclusive call do not appear. Calls of active or inactive are those of the source. Unless noted, calls come from the whole dose curve; as a rule, active = well fitted curve in the direction sought with a large enough effect in the repeat runs; inconclusive = weak or mixed curves; inactive = no such curve, though single readings can be large; an effect the other way counts as inactive or inconclusive.
Assays:
[1] = A CellTox Green Cytotoxicity Assay to monitor cytotoxicity in HEK293 cells - 32 hour (AID 1224881); note: nearly all actives have a fitted effect of over 40% in size
In short: (§1)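 Nonlytic real-time cytotoxicity: HEK293 + CellTox Green reagent plated, 5 h preincubation, pintool compound addition (23 nL in DMSO), 37 C for 40 h, fluorescence measured at successive time points.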

[2] = A CellTox Green Cytotoxicity Assay to monitor cytotoxicity in HepG2 cells - 32 hour (AID 1224883); note: nearly all actives have a fitted effect of over 50% in size
In short: (§2)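 Read-out is fluorescence of a cyanine dye excluded from live cells that stains DNA of dead HepG2 cells, with signal proportional to cytotoxicity. Plates were read at 0, 8, 16, 24, 32 and 40 h after compound addition.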

[3] = A CellTox Green Cytotoxicity Assay to monitor cytotoxicity in HEK293 cells - 8 hour (AID 1224884); note: nearly all actives have a fitted effect of over 35% in size
In short: as §1

[4] = qHTS RealTime-Glo MT Cell Viability Assay in HepG2 cells - 16 hour (AID 1224885); note: nearly all actives have a fitted effect of over 50% in size
In short: (§3)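 Tox21 10K library screened in qHTS format on HepG2 cells carrying RealTime-Glo reagents. Compounds were added after a 5 h preincubation, and the luminescent signal from continuous culture was measured repeatedly during 40 h treatment.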

[5] = qHTS RealTime-Glo MT Cell Viability Assay in HEK293 cells - 24 hour (AID 1224886); note: top concentration of the series differs between compounds; nearly all actives have a fitted effect of over 50% in size
In short: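 Luminescence generated by NanoLuc from substrate produced by living HEK293 cells served as the viability signal. Each value reflects the reading at its stated time point during continuous 40 h compound exposure at 37 C.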

[6] = qHTS RealTime-Glo MT Cell Viability Assay in HEK293 cells - 8 hour (AID 1224887); note: top concentration of the series differs between compounds; nearly all actives have a fitted effect of over 50% in size
In short: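 Cells were seeded together with NanoLuc luciferase and a prosubstrate that viable cells reduce to a luciferase substrate. After a 5 h incubation at 37 C/5% CO2, compounds were added and luminescence was measured repeatedly during 40 h of treatment.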

[7] = A CellTox Green Cytotoxicity Assay to monitor cytotoxicity in HEK293 cells - 16 hour (AID 1224888); note: nearly all actives have a fitted effect of over 35% in size
In short: as §1

[8] = qHTS RealTime-Glo MT Cell Viability Assay in HepG2 cells - 0 hour (AID 1224889); note: nearly all actives have a fitted effect of over 50% in size
In short: as §3

[9] = qHTS assay to identify small molecule antagonists of the estrogen receptor alpha (ER-alpha) signaling pathway using the BG1 cell line in the presence of 0.1 nM 17-beta-estradiol - cell viability counter screen (AID 1259241); note: nearly all actives have a fitted effect of over 40% in size
In short: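 VM7Luc4E2, 4,000 cells/well, phenol red-free medium + 10% charcoal-stripped FBS; 24 hr plating; cpd + 0.1 nM E2 final, 22 hr 37C/5% CO2; CellTiter-Fluor 30 min, fluorescence.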

[10] = qHTS assay to identify small molecule antagonists of the androgen receptor (AR) signaling pathway using the MDA cell line in the presence of 0.5 nM R1881 - cell viability counter screen (AID 1259242); note: nearly all actives have a fitted effect of over 45% in size
In short: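 Counter screen for cytotoxicity run in the same wells as the AR antagonist reporter screen: MDA-kb2 cells were treated 16 hr with test compounds and 0.5 nM R1881, then live-cell protease activity was measured by fluorescence.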

[11] = target: Estrogen receptor (Homo sapiens) (UniProt P03372); experiment: qHTS assay to identify small molecule antagonists of the estrogen receptor alpha (ER-alpha) signaling pathway using the BG1 cell line in the presence of 0.1 nM 17-beta-estradiol (AID 1259244); note: nearly all actives have a fitted effect of over 50% in size
In short: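 Cells: VM7Luc4E2, endogenous ER-alpha, 4x ERE-luc stable. Pre-culture 5 d, phenol red-free, charcoal-stripped FBS. Plated 24 h, compound + E2 0.1 nM final, 22 h 37C/5% CO2. Readout ONE-Glo luminescence.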

[12] = qHTS assay to identify small molecule HDAC inhibitors (AID 1259364); note: top concentration of the series differs between compounds; nearly all actives have a fitted effect of over 45% in size
In short: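 Luminescence from a cell-permeant luminogenic class I/II HDAC substrate reports endogenous deacetylase activity in intact HCT-116 cells treated with compounds for 2 h.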

[13] = qHTS assay to identify small molecule HDAC inhibitors - cell viability counter screen (AID 1259365)
In short: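 Luminescence from CellTiter-Glo, developed 30min at room temperature, reports viability of wild-type HCT-116 cells treated 2hr with compounds at 37 C and 5% CO2 after overnight plating.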

[14] = qHTS assay to identify small molecule agonists of the sonic hedgehog signaling (Shh) pathway - cell viability counter screen (AID 1259366); note: nearly all actives have a fitted effect of over 50% in size
In short: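 Cytotoxicity counter screen run in the same wells as the Shh reporter assay. NIH/3T3 cells carrying a Gli1 response element–driven luciferase were treated with DMSO-dissolved compounds for 24hr, and live-cell protease activity was measured with CellTiter-Fluor.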

[15] = A CellTox Green Cytotoxicity Assay to monitor cytotoxicity in HepG2 cells - 0 hour (AID 1224882); note: nearly all actives have a fitted effect of over 35% in size
In short: as §2

[16] = A CellTox Green Cytotoxicity Assay to monitor cytotoxicity in HepG2 cells - 8 hour (AID 1224890); note: nearly all actives have a fitted effect of over 45% in size
In short: as §2

[17] = qHTS assay to identify small molecule phospholipidosis (PLD) inducers (AID 1259344; active = well fitted curve in the direction sought with a large enough effect; an effect the other way counts as inactive or inconclusive)
In short: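 Phospholipidosis is scored by imaging LipidTOX-stained pits in HepG2 cells exposed to compound for 24 h at 37 C; pit counts and integrated intensities per well and per cell serve as outputs.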

[18] = target: Androgen receptor (Homo sapiens) (UniProt P10275); experiment: qHTS assay to identify small molecule antagonists of the androgen receptor (AR) signaling pathway using the MDA cell line in the presence of 0.5 nM R1881 (AID 1259243); note: nearly all actives have a fitted effect of over 50% in size
In short: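 Luciferase luminescence is the read-out: compounds are tested for suppressing 0.5 nM R1881-driven MMTV reporter activity in MDA-kb2 cells after 16 hr at 37C.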

[19] = qHTS assay to identify small molecule antagonists of the sonic hedgehog signaling (Shh) pathway - cell viability counter screen (AID 1259367); note: nearly all actives have a fitted effect of over 55% in size
In short: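 Cells: 3T3 Gli1-Luc, 2,000/well, 4 hr pre-incubation. Compounds in DMSO, then conditioned medium. Incubation 24 hr, 37C, 5% CO2. CellTiter-Fluor at 23 hr, 1 hr, fluorescence.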
% is set by controls: 0 for no effect and ±100 for the full control effect.

Androgen receptor (Homo sapiens), sequence (P10275 whole entry, looked up): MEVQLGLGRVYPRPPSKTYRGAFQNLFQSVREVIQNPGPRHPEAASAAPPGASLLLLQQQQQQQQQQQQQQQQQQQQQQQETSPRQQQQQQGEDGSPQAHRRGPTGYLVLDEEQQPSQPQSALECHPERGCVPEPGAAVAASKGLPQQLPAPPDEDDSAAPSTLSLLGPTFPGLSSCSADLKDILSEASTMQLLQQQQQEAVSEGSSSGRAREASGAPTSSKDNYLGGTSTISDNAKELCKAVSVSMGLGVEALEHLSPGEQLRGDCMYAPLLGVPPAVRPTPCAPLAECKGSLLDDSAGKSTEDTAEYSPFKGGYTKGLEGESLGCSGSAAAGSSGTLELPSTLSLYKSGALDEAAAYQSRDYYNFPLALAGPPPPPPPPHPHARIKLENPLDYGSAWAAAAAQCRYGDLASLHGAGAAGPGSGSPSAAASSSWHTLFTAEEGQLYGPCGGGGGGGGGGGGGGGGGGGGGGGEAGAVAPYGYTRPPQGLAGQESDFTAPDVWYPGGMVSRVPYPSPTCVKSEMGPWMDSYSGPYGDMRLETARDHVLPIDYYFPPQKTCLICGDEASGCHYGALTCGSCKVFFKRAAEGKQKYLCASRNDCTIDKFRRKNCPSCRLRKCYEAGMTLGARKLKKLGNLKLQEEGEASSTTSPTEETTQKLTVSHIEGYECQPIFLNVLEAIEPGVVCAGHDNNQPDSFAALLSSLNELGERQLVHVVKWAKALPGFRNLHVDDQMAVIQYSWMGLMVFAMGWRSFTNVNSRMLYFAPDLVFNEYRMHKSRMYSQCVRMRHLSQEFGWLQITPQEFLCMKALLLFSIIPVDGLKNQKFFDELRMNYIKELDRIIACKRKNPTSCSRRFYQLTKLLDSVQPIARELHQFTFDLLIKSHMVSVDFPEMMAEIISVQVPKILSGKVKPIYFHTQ
Estrogen receptor (Homo sapiens), sequence (P03372 whole entry, looked up): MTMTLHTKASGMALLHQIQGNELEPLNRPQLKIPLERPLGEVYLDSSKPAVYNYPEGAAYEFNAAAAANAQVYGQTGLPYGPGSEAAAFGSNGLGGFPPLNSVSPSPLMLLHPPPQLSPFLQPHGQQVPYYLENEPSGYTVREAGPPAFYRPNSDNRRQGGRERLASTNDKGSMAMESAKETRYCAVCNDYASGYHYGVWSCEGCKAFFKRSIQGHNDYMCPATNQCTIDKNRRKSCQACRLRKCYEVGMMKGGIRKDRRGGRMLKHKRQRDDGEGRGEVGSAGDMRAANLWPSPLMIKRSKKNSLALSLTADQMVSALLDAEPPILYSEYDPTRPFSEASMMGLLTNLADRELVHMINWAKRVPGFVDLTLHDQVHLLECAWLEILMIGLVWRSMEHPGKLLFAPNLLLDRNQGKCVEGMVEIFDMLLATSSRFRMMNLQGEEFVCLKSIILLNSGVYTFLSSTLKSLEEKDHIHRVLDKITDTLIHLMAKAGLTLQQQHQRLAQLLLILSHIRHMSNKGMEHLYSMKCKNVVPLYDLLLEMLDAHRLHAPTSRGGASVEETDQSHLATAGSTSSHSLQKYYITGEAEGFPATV

Clc1nc(Cl)nc(Nc2ccccc2Cl)n1
inactive: Potency [1] | Potency [2] | Potency [3] | Potency [4] | Potency [5] | Potency [6] | Potency [7] | outcome [8] | outcome [9] | Potency [10] | Potency [11] | Potency [12] | outcome [13] | Potency [14]

Cc1ccc(-c2nc3ccc(C)cn3c2CC(=O)N(C)C)cc1
inactive: Potency [1] | outcome [15] | Potency [3] | Potency [4] | Potency [6] | Potency [7] | outcome [8] | Potency [16] | outcome [9] | Potency [10] | Potency [11] | Potency [17] | Potency [12] | outcome [13]

CC(C)(N)Cc1ccccc1Cl
inactive: Potency [1] | outcome [15] | Potency [2] | Potency [3] | Potency [4] | Potency [5] | Potency [6] | Potency [7] | outcome [8] | outcome [9] | Potency [10] | Potency [18] | Potency [11] | Potency [12] | outcome [13] | Potency [14]

Cc1ccc(S(=O)(=O)N[C@@H](CCCCN)C(=O)CCl)cc1
inactive: outcome [15] | Potency [2] | Potency [3] | Potency [4] | Potency [5] | Potency [6] | Potency [7] | outcome [8] | Potency [16] | outcome [9] | Potency [10] | Potency [18] | Potency [11] | Potency [17] | Potency [12] | outcome [13] | Potency [19]

CN=CNc1ccc(C)cc1C
inactive: outcome [15] | Potency [2] | Potency [4] | Potency [5] | Potency [6] | Potency [7] | outcome [8] | outcome [9] | Potency [10] | Potency [11] | outcome [13] | Potency [14] | Potency [19]

CCC(C)C(C)(COC(N)=O)COC(N)=O (stereo not given)
inactive: Potency [1] | outcome [15] | Potency [2] | Potency [3] | Potency [4] | Potency [5] | Potency [6] | outcome [8] | Potency [16] | outcome [9] | Potency [10] | Potency [11] | Potency [12] | outcome [13] | Potency [14] | Potency [19]

CCC(=O)c1ccc(Cl)cc1
inactive: Potency [1] | outcome [15] | Potency [2] | Potency [3] | Potency [4] | Potency [5] | Potency [7] | outcome [8] | Potency [16] | outcome [9] | Potency [10] | Potency [12] | outcome [13] | Potency [14] | Potency [19]

CC(=O)OCC1=C(C(=O)O)N2C(=O)[C@@H](N)[C@H]2SC1
inactive: cytotoxicity increase [1] -3.48% [at 15.8 µM] | cytotoxicity increase [3] -3.34% [at 15.8 µM] | activity change, negative = cytotoxic [4] 0.0339% [at 15.8 µM] | activity change, negative = cytotoxicity [5] 11.4% [at 15.8 µM] | activity change, negative = cytotoxicity [6] -14.1% [at 15.8 µM] | activity change [7] 2.87% [at 15.8 µM, active compounds read high] | activity change, negative = cytotoxicity [8] -5.45% [at 15.8 µM] | cytotoxicity increase [16] 1.96% [at 15.8 µM] | activity change, negative = cytotoxicity [9] 4.49% [at 19 µM] | viability change, negative = cytotoxic [10] 4.78% [at 19 µM] | Potency [17] | activity change, negative = cytotoxicity [13] 0.172% [at 19 µM]

CC1=C2[C@H]3OC(=O)[C@@H](C)[C@@H]3CC[C@@]2(C)C=CC1=O
inactive: Potency [1] | outcome [15] | Potency [3] | Potency [4] | Potency [5] | Potency [6] | Potency [7] | outcome [8] | Potency [16] | outcome [9] | Potency [10] | Potency [17] | Potency [12] | outcome [13] | Potency [19]

Oc1ccc(Cc2ccc(O)cc2)cc1
inactive: Potency [1] | outcome [15] | Potency [2] | Potency [3] | Potency [4] | Potency [6] | Potency [7] | outcome [8] | Potency [16] | outcome [9] | Potency [10] | Potency [11] | Potency [12] | outcome [13] | Potency [19]

O=P(O)(O)CN(CP(=O)(O)O)CP(=O)(O)O
inactive: outcome [15] | Potency [2] | cytotoxicity increase [3] 30% [at 15.8 µM] | Potency [4] | activity change [7] 27.1% [at 15.8 µM, active compounds read high] | outcome [8] | outcome [9] | Potency [10] | Potency [11] | Potency [12] | outcome [13] | Potency [14] | Potency [19]

O=C(Cl)OCc1ccccc1
inactive: Potency [1] | outcome [15] | Potency [2] | Potency [3] | Potency [4] | Potency [5] | Potency [6] | outcome [8] | Potency [16] | outcome [9] | Potency [10] | Potency [11] | Potency [12] | outcome [13] | Potency [14] | Potency [19]

C=C(Cl)CSC(=S)N(CC)CC
inactive: Potency [1] | outcome [15] | Potency [2] | Potency [3] | Potency [4] | Potency [5] | Potency [6] | Potency [7] | outcome [8] | Potency [16] | Potency [10] | Potency [12] | outcome [13] | Potency [14] | Potency [19]

O=C1CC(=O)NC(=O)N1
inactive: Potency [1] | outcome [15] | Potency [2] | Potency [3] | Potency [4] | Potency [5] | Potency [6] | Potency [7] | outcome [8] | Potency [16] | outcome [9] | Potency [10] | Potency [11] | Potency [12] | outcome [13] | Potency [19]

CC1N=C(N)OC1c1ccccc1 (stereo not given)
inactive: Potency [1] | outcome [15] | Potency [2] | Potency [3] | Potency [4] | Potency [5] | Potency [6] | outcome [8] | Potency [16] | outcome [9] | Potency [10] | Potency [11] | Potency [17] | Potency [12] | outcome [13] | Potency [14] | Potency [19]

CNC(=O)O/N=C(/CSC)C(C)(C)C
inactive: Potency [1] | outcome [15] | Potency [3] | Potency [4] | Potency [5] | Potency [6] | Potency [7] | outcome [8] | Potency [16] | outcome [9] | Potency [10] | Potency [18] | Potency [11] | Potency [12] | outcome [13] | Potency [14]
